This is an account of results in PubChem BioAssay (NCATS).

Where “and” joins values, the source holds several entries; their conditions need not be identical. Identical values can stand only once. Results filed as inconclusive are left out. Calls of active or inactive are those of the source. Unless noted, the call rests on the fitted dose curve.

Assay [1] is described as follows: qHTS for Inhibitors of the Functional Ribonucleoprotein Complex (vRNP) of Lassa (LASV) Arenavirus: LASV Primary Screen - GLuc reporter signal (AID 1347082; calls by dose curve; tested in HEK293 reporter line; further: nearly all actives have a fitted effect of over 60% in size; further: potency means the concentration at half of the fitted maximal effect; on activity change, negative = inhibition: on the % scale 0 is the no-effect control and ±100 the full control effect). On the technique in general: Quantitative high-throughput screening tests each substance at several concentrations.
Assay [2] can be described thus: qHTS for Inhibitors of the Functional Ribonucleoprotein Complex (vRNP) of Lymphocytic Choriomeningitis Arenaviruses (LCMV): Viability assay - alamar blue signal for LCMV Primary Screen (AID 1347085; calls by dose curve; tested in HEK293 reporter line; further: nearly all actives have a fitted effect of over 80% in size; further: potency means the concentration at half of the fitted maximal effect).
Assay [3] deals with Nucleoprotein (Lymphocytic choriomeningitis virus (strain Armstrong)) (UniProt P09992). In words: qHTS for Inhibitors of the Functional Ribonucleoprotein Complex (vRNP) of Lymphocytic Choriomeningitis Arenaviruses (LCMV): LCMV Primary Screen - GLuc reporter signal (AID 1347086). Further: nearly all actives have a fitted effect of over 70% in size. Further: potency means the concentration at half of the fitted maximal effect. On activity change, negative = inhibition: on the % scale 0 is the no-effect control and ±100 the full control effect.
Sequence of Nucleoprotein (Lymphocytic choriomeningitis virus (strain Armstrong)) (P09992 whole entry, looked up): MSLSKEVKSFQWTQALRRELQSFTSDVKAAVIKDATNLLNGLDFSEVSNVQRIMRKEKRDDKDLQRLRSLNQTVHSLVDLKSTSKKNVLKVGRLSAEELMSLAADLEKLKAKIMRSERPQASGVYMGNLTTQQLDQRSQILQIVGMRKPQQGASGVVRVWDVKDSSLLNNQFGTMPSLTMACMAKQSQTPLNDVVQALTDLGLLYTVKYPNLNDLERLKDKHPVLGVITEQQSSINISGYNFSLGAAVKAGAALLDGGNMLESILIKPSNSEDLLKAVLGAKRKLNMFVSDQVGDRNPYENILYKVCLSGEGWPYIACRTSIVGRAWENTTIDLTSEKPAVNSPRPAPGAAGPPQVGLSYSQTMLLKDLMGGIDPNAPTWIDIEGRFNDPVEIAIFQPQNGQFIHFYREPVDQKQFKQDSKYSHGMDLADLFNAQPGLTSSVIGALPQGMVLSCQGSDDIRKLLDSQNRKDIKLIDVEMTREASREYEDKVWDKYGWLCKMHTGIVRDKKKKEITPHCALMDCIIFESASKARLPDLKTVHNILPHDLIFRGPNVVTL
Assay [4] can be described thus: Cytotoxicity counterscreen for inhibitors of SARS-CoV-2 cell entry (AID 1645845). Further: nearly all actives have a fitted effect of over 50% in size. Further: potency means the concentration at half of the fitted maximal effect. Put shortly:
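Expi293F/hACE2 cells seeded overnight; cpd pin-transferred in DMSO, 1 h preincubation, + media, 48 h 37 C 5% CO2; ATPLite 1step luminescence; normalized to cells and no cells.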
Background: A counterscreen serves to expose hits that act by an unwanted route or on another target.

In assay [5] the target is Alpha-galactosidase (Coffea arabica) (UniProt Q42656). The assay can be described thus: Counterscreen for Glucocerebrosidase Inhibitors: qHTS Assay for Coffee Bean alpha-Galactosidase at pH 4.5 (AID 957; active means well fitted curve in the direction sought with a large enough effect; an effect the other way counts as inactive or inconclusive;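 further: plate controls were enzyme alone for no effect and no enzyme for full effect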). Put shortly: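 Green coffee bean enzyme (2 nM final) was incubated with compounds (0.7 nM to 77 uM) and 4-methylumbelliferyl alpha-D-galactopyranoside (80 uM final) in 50 mM citric acid, 0.005% Tween-20, pH 4.5, 20 min at room temperature; AC50 from Hill fits.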
Sequence of Alpha-galactosidase (Coffea arabica) (Q42656 whole entry, looked up): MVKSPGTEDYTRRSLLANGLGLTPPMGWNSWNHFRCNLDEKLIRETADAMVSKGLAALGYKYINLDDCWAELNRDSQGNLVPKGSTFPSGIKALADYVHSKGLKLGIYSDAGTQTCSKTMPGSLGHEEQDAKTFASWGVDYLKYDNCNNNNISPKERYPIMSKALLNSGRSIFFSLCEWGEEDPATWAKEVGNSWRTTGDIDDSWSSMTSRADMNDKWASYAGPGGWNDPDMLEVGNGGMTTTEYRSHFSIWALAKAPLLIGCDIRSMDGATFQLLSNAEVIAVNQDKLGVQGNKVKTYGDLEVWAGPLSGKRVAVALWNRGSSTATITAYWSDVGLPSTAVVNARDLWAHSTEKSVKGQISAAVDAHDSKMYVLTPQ

For assay [6] the target is unchanged. The assay can be described thus: Counterscreen for Glucocerebrosidase Inhibitors: qHTS Assay for Coffee Bean alpha-Galactosidase at pH 5.9 (AID 998; active means well fitted curve in the direction sought with a large enough effect; an effect the other way counts as inactive or inconclusive;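 further: plate controls were uninhibited enzyme for no effect and no-enzyme basal signal for full effect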). Put shortly:
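Green coffee bean enzyme (2 nM final) was incubated with compounds (0.7 nM–77 uM) and 4-methylumbelliferyl alpha-D-galactopyranoside (80 uM) in citrate buffer pH 5.9, 20 min at room temperature. High-pH stop; fluorescence 365/440 nm; AC50 from Hill fits.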

A short description of assay [7]: Validation screen for inhibitors of Lassa infection (AID 463096). Further: potency means the concentration at half of the fitted maximal effect. On activity change, negative = inhibition: on the % scale 0 is the no-effect control and ±100 the full control effect.
A short description of assay [8]: Inducers of the Endoplasmic Reticulum Stress Response (ERSR) in human glioma: Validation (AID 504836; active means well fitted curve in the direction sought with a large enough effect; an effect the other way counts as inactive or inconclusive; further: 0% is about no effect). Put shortly:
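Stably transfected U87-MG human glioma cells carrying a GRP78-based luminescent sensor were seeded at 1000 cells/well, pin-dosed with compounds and incubated 16 h. Luciferase reagent was then added, and end-point luminescence was read after 10 min at room temperature.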

Assay [9] in a line: Primary qHTS to identify inhibitors of SARS-CoV-2 cell entry (AID 1645846). Further: nearly all actives have a fitted effect of over 45% in size. Further: potency means the concentration at half of the fitted maximal effect. Particulars: activity change, negative = inhibition: at 57.1 µM (top of the series) unless noted. Put shortly: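 Data are normalized to wells receiving SARS-CoV-2-S pseudoparticles and those given bald particles. Entry signal was luciferase luminescence in stable hACE2 Expi293F cells, 48 hr post-infection, after 1 hr compound pretreatment.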

Assay [10] can be described thus: qHTS profiling of the MIPE4 collection as inhibitors of Plasmodium falciparum (3D7) proliferation (AID 743344; call rule not given here;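 further: scaled between DMSO vehicle wells and 0.29 µM artemisinin as full inhibition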). Conditions: P. falciparum 3D7 in erythrocytes, SYBR Green DNA fluorescence, 72 h; at 28.5 µM (top of the series) unless noted. In outline: (§1)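 Erythrocytes infected with P. falciparum (0.3% parasitemia, 2.5% hematocrit) incubated with compounds 72 h at 37 C, 5% CO2. Lysis with saponin/Triton buffer containing SYBR Green I, overnight at room temperature in the dark; DNA fluorescence (485/535 nm) normalised to 0.29 uM artemisinin and DMSO.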

Assay [11] can be described thus: qHTS profiling of the MIPE4 collection as inhibitors of Plasmodium falciparum (DD2) proliferation (AID 743345; call rule not given here). Conditions: P. falciparum Dd2 in erythrocytes, SYBR Green DNA, 72 h; at 28.5 µM (top of the series) unless noted. Put shortly: as §1
Assay [12] in a line: qHTS profiling of the MIPE4 collection as inhibitors of Plasmodium falciparum (HB3) proliferation (AID 743347; call rule not given here;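 further: plate controls were DMSO vehicle wells for no effect and artemisinin wells for full effect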). Conditions: P. falciparum HB3 in erythrocytes, SYBR Green DNA, 72 h; at 28.5 µM (top of the series) unless noted. Put shortly: as §1
The target of assay [13] is Bile acid receptor (Homo sapiens) (UniProt Q96RI1). In words: qHTS assay for small molecule agonists of farnesoid X receptor signaling (AID 588527).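 Further: 0% = vehicle basal and 100% = reference agonist.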 Conditions: HEK293T FXR-UAS-bla, beta-lactamase ratio, 16 h; activation: stronger effect = higher value. Put shortly: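 Agonist-mode beta-lactamase reporter in GeneBLAzer FXR-UAS-bla HEK293T cells, titration up to 92 uM, 16 h exposure at 37 C, CCF4 fluorescence. Response scaled to DMSO (0%) and 100 uM chenodeoxycholic acid (100%), then Hill-fitted for EC50 and efficacy.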
Sequence of Bile acid receptor (Homo sapiens) (Q96RI1 whole entry, looked up): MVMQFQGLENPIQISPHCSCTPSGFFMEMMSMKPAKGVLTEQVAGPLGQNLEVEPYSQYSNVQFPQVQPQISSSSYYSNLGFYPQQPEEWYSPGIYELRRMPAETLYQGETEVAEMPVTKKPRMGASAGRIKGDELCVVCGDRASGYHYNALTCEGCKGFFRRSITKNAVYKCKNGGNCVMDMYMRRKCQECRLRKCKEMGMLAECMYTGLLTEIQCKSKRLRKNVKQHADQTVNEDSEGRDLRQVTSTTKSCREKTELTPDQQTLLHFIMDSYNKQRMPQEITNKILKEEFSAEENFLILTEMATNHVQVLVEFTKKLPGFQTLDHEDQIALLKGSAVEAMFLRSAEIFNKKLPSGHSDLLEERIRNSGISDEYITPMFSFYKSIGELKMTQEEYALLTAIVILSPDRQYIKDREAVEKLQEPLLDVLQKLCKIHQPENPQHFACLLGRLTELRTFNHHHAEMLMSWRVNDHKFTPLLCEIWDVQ

A short description of assay [14]: Confirmatory qHTS for VERO E6 Cytotoxicity Assay: Counterscreen for SARS-CoV-2 CPE Assay (AID 1508605). Further: potency means the concentration at half of the fitted maximal effect; nearly all actives have a fitted effect of over 60% in size.
The target in assay [15] is Peroxisome proliferator-activated receptor delta (Homo sapiens) (UniProt Q03181). The assay can be described thus: qHTS assay for small molecule agonists of peroxisome proliferator-activated receptor delta signaling (AID 588534).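 Further: 0% = DMSO basal wells and 100% = positive control agonist at 10 µM.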 Put shortly:
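Cell-based beta-lactamase reporter assay run in agonist mode: cells seeded and incubated 5 hrs at 37 C, compounds added and incubated 18 hrs at 37 C. CCF4 dye fluorescence read after 2 hrs at RT; EC50 and efficacy from Hill fits.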

Sequence of Peroxisome proliferator-activated receptor delta (Homo sapiens) (Q03181 whole entry, looked up): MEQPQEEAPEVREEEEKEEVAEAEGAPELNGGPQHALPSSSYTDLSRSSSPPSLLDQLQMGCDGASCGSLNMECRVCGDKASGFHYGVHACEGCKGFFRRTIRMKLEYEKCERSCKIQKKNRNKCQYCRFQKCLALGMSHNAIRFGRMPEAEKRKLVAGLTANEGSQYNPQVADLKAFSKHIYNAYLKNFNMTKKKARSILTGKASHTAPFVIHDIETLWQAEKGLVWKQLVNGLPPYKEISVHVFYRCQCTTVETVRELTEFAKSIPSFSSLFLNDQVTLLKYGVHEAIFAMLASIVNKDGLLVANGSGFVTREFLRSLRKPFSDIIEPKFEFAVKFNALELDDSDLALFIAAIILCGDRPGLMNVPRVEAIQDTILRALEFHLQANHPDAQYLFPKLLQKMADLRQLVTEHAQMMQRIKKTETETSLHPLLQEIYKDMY

With `CN1CCN(c2cccc(Nc3nc4c(-c5ccc(S(C)(=O)=O)cc5)cccn4n3)c2)CC1`, the Potency entry in assay [1], in assay [2], in assay [3] and in assay [4] was “inactive” throughout.

`COc1cc2c(c(OC)c1OC)-c1ccc(OC)c(=O)cc1[C@@H](NC=O)CC2`: the Potency in assay [1] is 35.5 µM (active). Besides, the Potency result in assay [2] and in assay [3] was “inactive” throughout.

For the compound `CC(=O)O[C@@]12CO[C@H]1C[C@H](O)[C@@]1(C)C(=O)[C@H](O)C3=C(C)[C@@H](OC(=O)C(O)[C@@H](NC(=O)OC(C)(C)C)c4ccccc4)C[C@@](O)([C@@H](OC(=O)c4ccccc4)[C@@H]21)C3(C)C` (stereo partly specified), the Potency result in assay [1], in assay [2] and in [3] was “inactive” in each case.

As to `COc1cc(C(=O)O[C@H]2C/C(C)=C/CC[C@@]3(C)O[C@@H]3[C@H](O)[C@@H]2C(C)C)cc(OC)c1OC`, the Potency result in assay [1], in assay [2] and in assay [3] was “inactive” each time.

Take `OCc1ccc(-c2nn(Cc3ccccc3)c3ccccc23)o1`: the compound was called inactive in assay [5], in [6] and in assay [8]. Also, the Potency in assay [7] is 4.47 µM (active). Further, the Potency result in assay [1], in [2] and in [3] was “inactive” each time. The activity change, negative = inhibition in assay [9] is -87.6%.

`CC(N[C@H]1CCCC[C@H]1NC(=O)c1ccc(Cl)cc1)c1cccc2ccccc12` (stereo partly specified) came in with a parasite growth, % of DMSO control in assay [10] of 31.1%. The compound also yielded a parasite growth remaining, % of DMSO control (lower = more inhibition) in assay [11] of 79.2%. Besides, in [12], the growth, % of control is 39.9%. Also, the Potency result in assay [1] and in assay [4] was “inactive” throughout. In addition, the Potency is 3.43 µM (active) in [2], 4.85 µM (active) in assay [3] and 28.2 µM (active) in assay [9].

Turning to `N#CC(c1ccnc(NCCc2cccnc2)n1)c1nc2ccccc2s1` (stereo unspecified), the Potency entry in assay [1], in assay [4] and in assay [9] was “inactive” in each case. In addition, in assay [2], the Potency is 15.3 µM (active).

As for `Nc1nc(Cl)nc2c1ncn2[C@@H]1O[C@H](COP(=O)(O)OP(=O)(O)OP(=O)(O)O)[C@@H](O)[C@H]1O`, the result in [8] was inactive. Besides, the Potency entry in assay [1], in assay [2] and in assay [3] was “inactive” in each case.

As for `NC(=O)c1cccc2[nH]c(-c3ccc([C@H]4CCCN4)cc3F)nc12`, the Potency entry in [1], in assay [2] and in [3] was “inactive” each time. The Potency is 11.2 µM (active) in assay [4] and 31.6 µM (active) in assay [9].

Regarding `O=c1c(-c2ccc(O)cc2)coc2cc(O)ccc12`, the call in assay [5], in assay [6] and in assay [8] was inactive. Besides, the Potency entry in assay [7], in [1], in assay [2], in assay [3] and in assay [9] was “inactive” in each case. The activation in assay [13] was 2% (inactive) and 3.27% (inactive).

Turning to `COc1cc2ncnc(Nc3cccc(Cl)c3)c2cc1OC`, the outcome in assay [5], in assay [6] and in assay [8] was inactive. The Potency entry in assay [7], in [1], in assay [2], in assay [3] and in assay [4] was “inactive” in each case. Moreover, the activity change, negative = inhibition in assay [9] was 0.792%.

As to `CC1(C)Oc2cc3oc(-c4cc(O)cc(O)c4)cc3cc2CC1O` (stereo unspecified), the Potency result in [1] and in [3] was “inactive” in each case.

With `COc1ccc(-c2cc(=O)c3c(O)c(OC)c(OC)cc3o2)cc1O`, the Potency entry in [1] and in assay [3] was “inactive” each time.

With `COc1ccc(C2CC(c3ccccc3)=NN2c2ccc(S(N)(=O)=O)cc2)cc1` (stereo unspecified), the Potency entry in assay [1], in assay [2], in [3] and in assay [4] was “inactive” each time. Further, the activity change, negative = inhibition in [9] was -0.201%.

Consider `COc1ccc(CN2CCc3cc(OC)c(OC)cc3C2)cc1O`, for which the Potency result in assay [1] and in assay [3] was “inactive” in each case.

For `CCCCCC(O)c1cccc(OCc2ccc3ccccc3n2)c1` (stereo unspecified), the Potency entry in [7], in assay [1], in assay [2] and in assay [3] was “inactive” each time. For the same compound, the compound was classed as inactive in [8].

For `CN(C)CCc1cc2c(c3c1ccc1ccccc13)OCO2`, the Potency result in assay [1] and in [3] was “inactive” each time.

Turning to `CC(N)(Cc1ccc(O)c(O)c1)C(=O)O` (stereo unspecified), the Potency result in assay [7], in [1], in assay [2] and in [3] was “inactive” each time.

Take `CC1=CC(O)C(O)C2(C)C1CC1OC(=O)C(O)C3C(C)C(O)C4(O)OCC13C42` (stereo unspecified): the Potency entry in assay [1] and in assay [3] was “inactive” throughout.

As for `O=C(O)Cc1ccc(O)c(O)c1`, the outcome in assay [5], in [6] and in assay [8] was inactive. Moreover, the Potency result in assay [1], in assay [2] and in [3] was “inactive” each time.

Consider `Fc1ccc(CNc2ncnc3ccc(F)cc23)cc1`, for which the values for the Potency in assay [1], in assay [3] and in assay [9] were 19.3 µM (active), 24.3 µM (active) and 8.91 µM (active), respectively. Also, in [2], the Potency result is “inactive”.

In the case of `Nc1nc(NCCNc2ncc(-n3ccnc3)c(-c3ccc(Cl)cc3Cl)n2)ccc1[N+](=O)[O-]`, the Potency result in [1] and in assay [4] was “inactive” throughout. Besides, the Potency in [2] was 15.3 µM (active). Moreover, the activity change, negative = inhibition in assay [9] is -29.7%.

On to `Nc1ncnc2c1c(-c1cccc(OCc3ccccc3)c1)cn2C1CC(CN2CCCC2)C1` (stereo unspecified), for which the Potency entry in assay [1] was “inactive”. In addition, the Potency in [2] was 27.3 µM (active); in assay [14], 12.6 µM (active); in assay [9] it was 14.1 µM (active).

With `C=C1C(=CC=C2CCC[C@]3(C)[C@@H]([C@H](C)CCCC(C)(C)O)CC[C@@H]23)C[C@@H](O)C[C@@H]1O`, the Potency result in assay [1] and in [3] was “inactive” in each case.

As for `C[C@H](NC(=O)c1sccc1OCc1ccc(Cl)cc1)c1ccccc1`, the Potency entry in [1], in [2] and in [4] was “inactive” each time.

Regarding `FC(F)(F)c1ccc(C=Cc2nc(COc3ccc(CCCCn4ccnn4)cc3)co2)cc1`, the Potency in assay [1] is 0.0432 µM (active); in [3], 0.0217 µM (active).

Turning to `O=C(Nc1ccccc1)c1cc([N+](=O)[O-])ccc1Cl`, the call in assay [5], in [6] and in [8] was inactive. In assay [13], the activation was -1.48% (inactive). The Potency entry in assay [15], in assay [1] and in assay [2] was “inactive” throughout.
